# Screens: PubChem, National Center for Advancing Translational Sciences (NCATS)
# HP1b binding inh: inhibitors of HP1-beta chromodomain binding to methylated histone tails. P83916. AlphaScreen HP1-beta / biotin-H3K9me3 peptide binding. Potency, µM (titrated, usually from 114 µM), for inactives: at the highest dose activity change, negative = inhibition, hits mostly inhibitors. 390,000 compounds, 0.56% hits; note: nearly all actives have a fitted effect of over 70% in size
# Target sequence (P83916 whole entry, looked up): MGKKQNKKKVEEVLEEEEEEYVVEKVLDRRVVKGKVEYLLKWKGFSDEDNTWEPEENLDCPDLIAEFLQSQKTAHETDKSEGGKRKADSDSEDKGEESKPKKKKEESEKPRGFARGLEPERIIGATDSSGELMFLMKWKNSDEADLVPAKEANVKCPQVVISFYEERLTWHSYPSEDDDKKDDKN
#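 Compound inhibition of the preformed complex between 50 nM HP1-beta and 50 nM biotinylated H3K9me3 peptide was read by AlphaScreen. Buffer was PBS pH 7.4 with 0.01% Tween-20. Incubations ran 30 min at room temperature, with 10 ug/mL donor/acceptor beads.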
# G9a inh: G9a (human) methyltransferase inhibition; 350,000 compounds, 8.8% hits; Q96KQ7; G9a H3K9 monomethylation, AlphaScreen, 2 h; Potency, µM (highest dose often 102 µM), for inactives: top-dose activity, negative = inhibition, actives largely listed as inhibitors; AID 504332; note: % is set by controls: 0 for no effect and ±100 for the full control effect; nearly all actives have a fitted effect of over 75% in size
# Target sequence (Q96KQ7 913-1193 limits assumed): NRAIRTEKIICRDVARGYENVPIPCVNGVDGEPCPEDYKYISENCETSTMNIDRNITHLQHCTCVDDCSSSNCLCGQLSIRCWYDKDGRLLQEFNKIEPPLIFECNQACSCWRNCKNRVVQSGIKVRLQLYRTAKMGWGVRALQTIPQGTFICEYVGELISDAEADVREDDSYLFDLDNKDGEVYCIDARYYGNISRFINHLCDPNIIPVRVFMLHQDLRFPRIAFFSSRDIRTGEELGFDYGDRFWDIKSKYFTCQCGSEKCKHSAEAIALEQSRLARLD
#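 Quantitative HTS format: methyltransferase activity on a biotin-tagged H3K9 peptide is measured by AlphaScreen, using a rabbit anti-monomethyl-H3K9 antibody with streptavidin donor and anti-IgG acceptor beads. Final levels are 20 nM enzyme, 500 nM peptide, 20 uM SAM; 2 h RT.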
# Sfp PPTase inh: Sfp phosphopantetheinyl transferase inhibition | Potency, µM, for the others: largest response in the series, negative = inhibition, most hits filed as inhibitors | Biochemical Sfp PPTase activity, qHTS | AID 1490 | 310,000 compounds, 3.5% hits;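 note: the enzyme is Sfp with the accession as filed and its product quenches rhodamine fluorescence; 0% = enzyme reaction without inhibitor and -100% = no enzyme wells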
#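 With Hepes-Na pH 7.6 buffer containing 10 mM MgCl2, Sfp (15 nM) modified BHQ-2-YbbR (12.5 uM) using rhodamine-CoA (5 uM). Two reads 30 minutes apart at 525/598 nm yielded each well's rate.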
# JMJD2A Tudor: inhibitors of human JMJD2A Tudor domain | AlphaScreen JMJD2A-Tudor / H3K4me3 peptide binding | Potency, µM (series often up to 114 µM), inactives show at the highest dose activity change, negative = inhibition, most hits filed as inhibitors | 390,000 compounds, 4.4% hits | AID 504339; note: % is set by controls: 0 for no effect and ±100 for the full control effect; nearly all actives have a fitted effect of over 50% in size
# BAZ2B inh: blocks human BAZ2B. Q9UIF8. AlphaScreen BAZ2B-H3K14Ac peptide displacement. Potency, µM (doses to about 114 µM), for inactives: top-dose activity change, negative = inhibition, usual class: inhibitors. 360,000 compounds, 4.4% hits. AID 504333; note: % is set by controls: 0 for no effect and ±100 for the full control effect; nearly all actives have a fitted effect of over 60% in size
#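 BAZ2B (50 nM) with biotin-H3(5-23)K14Ac peptide (50 nM) in PBS pH 7.4, 0.01% Tween-20, preformed 30 min, then compound 30 min at room temperature; top concentration 110uM. AlphaScreen streptavidin donor/nickel chelate acceptor beads (10 ug/mL final), 20 min dark, signal read.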
# L3MBTL1 inh: blocks human L3MBTL1; Q9Y468; Potency, µM (titrated, usually from 57.1 µM), without a hit: at the highest dose activity, negative = inhibition, actives largely listed as inhibitors; AID 485360; 230,000 compounds, 0.66% hits; AlphaScreen L3MBTL1–H3K9me1 peptide binding; note: % is set by controls: 0 for no effect and ±100 for the full control effect; nearly all actives have a fitted effect of over 60% in size
#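 Displacement of a biotinylated histone H3(1-15) peptide monomethylated at Lys9 (75 nM) from L3MBTL1 (50 nM) was measured by AlphaScreen after a 30 min room-temperature compound incubation; cefsulodin titration served as intraplate control.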
# * = called active by the depositor; ? = inconclusive; / = not tested or not shown; [ ] = another dose, or the depositor's remark. Compounds with a hit are over-represented: about 12% of the library has one in this group of screens. Calls come from the whole dose curve; as a rule, active = well fitted curve in the direction sought with a large enough effect; inconclusive = small, poorly fitted or top-dose-only effect, or another doubt; inactive = no such curve, though single readings can be large; an effect the other way counts as inactive or inconclusive. Potency is the fitted concentration of half-maximal effect.
SMILES,HP1b binding inh,G9a inh,Sfp PPTase inh,JMJD2A Tudor,BAZ2B inh,L3MBTL1 inh
CCc1n[nH]c(=S)n1/N=C/c1cc(OC)cc([N+](=O)[O-])c1O,?,7.9µM*,22µM*,5µM*,14%,?
COC(=O)CSC1=C(C#N)C(c2cccc(F)c2)CC(=O)N1 (configuration not stated),12%,/,20%,-16%,0%,-1%
CC(=O)c1ccc(NC(=S)NCc2ccco2)cc1,28%,/,-5%,-17%,?,-12%
COc1cccc(-c2sc3ccc(OC)cc3c2-c2ccc(OCCN3CCCC3)cc2)c1,?,/,/,56µM*,/,-4%
O=C(Cn1c(=O)nc(-c2ccccc2F)c2cc(Cl)ccc21)Nc1ccccc1C(F)(F)F,22%,-1%[12.7 µM],/,-2%,-12%,/
CCN(CC)c1ccc(/C=N/Nc2nc(C)cc(C)n2)cc1,-10%,?,17%,?,?,-18%
CS(=O)(=O)Nc1ccccc1C(=O)NCc1ccco1,48%,13µM*,2%,-2%,-2%,25%[11.4 µM]
CCc1cc2c(cc3c(=O)n(CC(=O)NC(C)c4ccccc4)ncn32)s1 (configuration not stated),9%,-3%[59 µM],/,100µM*,-7%,/
O=C(NCc1ccccc1)[C@]1(C(F)(F)F)C[C@H](CCCO)CCCO1,21%,/,6%,-8%,/,/
COc1cc(OC)c2ccc(=O)oc2c1C(CC(=O)N1CCCC1)c1ccc(N(C)C)cc1 (configuration not stated),-4%,?,10%,?,-30%,/
O=c1c2c3c(sc2nc2n1CCCC2)CCCCC3,14%,?,-7%,-1%,7%,/
C=C1CCC(O)C/C1=C/C=C1\CCC[C@]2(C)[C@@H]([C@H](C)/C=C/[C@H](C)C(C)C)CC[C@@H]12 (some centres not stated),/,?,24%,/,/,/
COc1cccc2sc(N(CCCN(C)C)C(=O)c3ccc(S(=O)(=O)N4CCc5ccccc5C4)cc3)nc12,-9%,?,-19%,?,?,/
CCc1c(C)sc(NC(=O)C2CCCO2)c1C#N (configuration not stated),?,8.9µM*,22µM*,-25%[57.1 µM],-2%,-2%
Cc1ccc(-n2c([S-])c(C(=O)NC(C)c3ccccc3)[n+]3ccccc23)cc1 (configuration not stated),-4%,40µM*,17%,-35%,-18%,26%
CC(C)(C)c1ccc(COn2c(=O)c(-c3ccco3)[n+]([O-])c3ccccc32)cc1,28%,?,56µM*,9%,-10%,/
CC(Sc1ncnc2sc(-c3ccccc3)cc12)C(N)=O (configuration not stated),26%,/,-14%,-21%,79µM*,/
Cc1cc(OCC(=O)N2CCC[C@@H]2C(=O)O)c2c(C)c(C)c(=O)oc2c1,28%,-6%,16%,-19%,-29%,-5%
CC(C)CCNC(=O)NC(=O)COC(=O)/C=C/c1cc(Br)ccc1F,-9%,-10%,14%,14µM*,16%,/
CC(Sc1nnc(-c2ccco2)o1)C(=O)NCCC1=CCCCC1 (configuration not stated),44%,50µM*,8%,-5%,-2%,3%
CN(C)S(=O)(=O)c1ccc(C(=O)Nc2ccccc2SCCC#N)cc1,9%,5µM*,14µM*,-12%,/,/
O=C(NC(=S)NNC(=O)c1ccco1)c1ccc(Br)cc1,6%,22µM*,-7%,2%,-3%[57.1 µM],/
Cc1ccc(S(=O)(=O)N2CCN(c3nc(-c4cccs4)nc4ncccc34)CC2)cc1,33%,/,/,-18%,/,/
O=S1(=O)NCC23CCC(CC21)O3 (configuration not stated),14%,/,10%,-5%,/,/
COC(=O)c1ccccc1NC(=S)NC(=O)COc1ccccc1,8%,?,-10%,-7%,-2%,4%
SMILES,HP1b binding inh,G9a inh,Sfp PPTase inh,JMJD2A Tudor,BAZ2B inh,L3MBTL1 inh
CCN(C(=O)COC(=O)CNC(=O)c1cccs1)c1c(N)n(Cc2ccccc2)c(=O)[nH]c1=O,25%,/,/,-6%,/,/
COc1ccc(N2C(=O)CC(Sc3ncccc3C(=O)O)C2=O)cc1 (configuration not stated),43%,?,12%,-1%,2%,/
CCOc1ccccc1N1CCN(Cc2ccco2)CC1,?,-6%[12.7 µM],3%,3.5µM*,50µM*,/
CC1(C)CC(=O)C(C=Nc2ccc(C(=O)c3ccccc3)cc2N=CC2=C(O)CC(C)(C)CC2=O)=C(O)C1,32%,40µM*,-89%,-34%,?,?
COc1cccc(NC(=O)C2Cc3ccccc3CN2C(=O)c2ccco2)c1 (configuration not stated),-14%,35µM*,-15%,-27%,-14%,/
CSc1cccc(NC(=O)N2CCN(S(=O)(=O)c3ccc4c(ccn4C)c3)CC2)c1,7%[57 µM],1%[59 µM],/,-30%,-10%,/
O=C(CSc1nnc(-c2ccco2)c(-c2ccco2)n1)Nc1ccccc1,22µM*,-3%[2.33 µM],8.9µM*,50µM*,20µM*,4µM*
CCOC(=O)N1CCc2c(sc3c2c(=O)n(Cc2ccccc2)c(=O)n3CC(=O)Nc2ccccc2F)C1,23%,3%[59 µM],/,-18%,-10%,/
NC(=O)c1ccc(NC(=S)NCc2ccco2)cc1,14%,50µM*,-3%,-18%,1%,/
COc1ccc(/C=N/NC(=O)c2nn(-c3ccccc3)c(=O)c3c(N)scc23)cc1,?,0.35µM*,7.1µM*,5.6µM*,40µM*,?
COc1ccc(C)c2sc(NC(=O)c3ccc(S(=O)(=O)N(C)C)cc3)nc12,32%[57 µM],7%[59 µM],/,-1%,7%,/
CC1CCCN(C(=O)C2CCN(CC(C)c3ccccc3)CC2)C1 (configuration not stated),?,?,8%,3.5µM*,-28%,3%
Cc1c(NC(=O)c2cc(-c3ccccc3)nc3ccccc23)c(=O)n(-c2ccccc2)n1C,30%,/,/,-8%,/,0%
CCc1cccc(C)c1Nc1c(-c2ccsc2)nc2ncccn12,0%,-43%[59 µM],/,-35%,?,/
CN(CC(=O)Nc1ccc(Cl)cc1)CC(=O)Nc1cccc(Br)c1,35%,45µM*,12%,-6%,1%,/
COc1ccc2c(c1)O[C@H](c1ccc3c(c1)OCO3)[C@@H](OC(=O)NCc1ccco1)C2=O,/,/,89µM*,/,/,/
COC(=O)c1ccc(/C=N/N2CCN(Cc3ccc(C)cc3C)CC2)cc1,-29%,?,-22%,?,40µM*,-11%
COc1cc(/C=C2/SC(=O)NC2=O)ccc1Oc1ccc([N+](=O)[O-])cc1[N+](=O)[O-],-7%,?,50µM*,-18%[11.4 µM],?,/
COc1ccc(CNC(=S)Nc2cc(C)cc(C)c2)cc1,36%,-41%,3%,5%,1%,-3%
Cc1ccc(-n2c(=S)[nH]c3c(oc4ccccc43)c2=O)cc1,29%,?,-9%,-9%,-6%,1%
